# In ChEMBL document CHEMBL4513216, “Probing the Open Global Health Chemical Diversity Library for Multistage-Active Starting Points for Next-Generation Antimalarials” (ACS Infect Dis, 2020):
# In all, about 69,000 compounds went through this assay and about 8,600 (12%) showed an effect of 50% or more. Many of the other results were omitted from the sample, so strong results are more common in it than they were.
# Test system: Plasmodium berghei
# Assay: Screen against P. berghei liver stage (PbLuc), transformed with Luciferase, at 10uM
# Type: functional, HepG2
# Details: tested at 10 uM
row,SMILES,INHIBITION [%]
1,COCC(O)CN(C)C(=O)NCc1ccc(-c2ccn[nH]2)cc1 (stereo unspecified),51.7
2,COc1ccc(C)c(NC(=O)NCc2cccc(N(C)C)n2)c1,-35.2
3,O=C(NC[C@H]1C[C@@H]2CN(C(=O)c3ccno3)C[C@@H]2O1)C1CCC1,70.4
4,CC(NC(=O)NCCCc1n[nH]c(N)c1C#N)c1ccc(Cl)cc1 (stereo unspecified),7.08
5,CN1C[C@H]2CNC[C@@]2(C(=O)N2CCN(c3ncccc3C#N)CC2)C1,48.1
6,CN(C)S(=O)(=O)c1csc(C(=O)N2CCSCC2)c1,65.6
7,Fc1cnc(N2CC[C@@H]3O[C@H](COCc4ccccn4)CC[C@@H]32)nc1,-21.7
8,Cc1cc(NC(=O)CNCc2csc(-c3ncccn3)n2)ccc1Cl,18
9,CC(=O)Nc1ncc(-c2ccc(C)cc2)[nH]1,45.5
10,COCCOc1ccc(F)cc1NCc1nc2ccccc2n1C,-3.12
11,COc1ccccc1-c1cccc(C2CCCN(C3CCOCC3)C2)n1 (stereo unspecified),36.95
12,O=C1NCc2ccccc2CC12CCCN(Cc1ccsc1)C2 (stereo unspecified),14.3
13,CC(C)(C)c1ccc(C2(C(=O)NCCS(C)(=O)=O)CC2)cc1,62.3
14,Cc1nc(N2CCCC2)ncc1-c1cc(O)nc(NCC2CCCO2)n1 (stereo unspecified),-29.6
15,O=C(C[S+]([O-])Cc1ccc(F)cc1Cl)NC1CCCC1 (stereo unspecified),66.7
16,CC(C)OCCCNC(=O)CN1C=Nc2ccccc2S1(=O)=O,12.7
17,CC(C(=O)NCC(F)(F)F)N1CCC(N2CCN(C)C2=O)CC1 (stereo unspecified),35.9
18,O=C(CC1CC1)NCc1cn2c(n1)CN(Cc1nccs1)CC2,33.4
19,CC(C)NC(=O)NCc1nnc2n1C(C(=O)N(C)C)CC2 (stereo unspecified),9.32

row,SMILES,INHIBITION [%]
1,COc1ccc(C(C)Nc2ncc(C(N)=O)cc2Cl)cc1F (stereo unspecified),-138
2,COCCN1CCC(c2nc3cc(C)ccc3[nH]2)CC1,15.5
3,CCN(C(=O)CN1CCCC1c1cc(C)no1)c1ccccc1C (stereo unspecified),62.4
4,Cc1nccc(N[C@H]2CN(C(=O)CCN3CCCC3=O)C[C@@H]2C(C)C)n1,55
5,Cc1ccc(NC2(C(=O)N3CCn4cncc4C3)CCCCC2)cc1C,42.1
6,CCCOC(C)C(=O)NCc1cc2n(n1)CCCN(C1CCCCC1)C2 (stereo unspecified),14.8
7,Cc1ccc(C(C(=O)O)N2CCCN(Cc3ccccn3)CC2)c(F)c1 (stereo unspecified),-1.49
8,CC(C)CN1C(=O)C2(CCN(Cc3ccoc3)C2)c2ccccc21 (stereo unspecified),23.3
9,O=C(c1cccc(O)c1)N1CCC2(CCN2c2ncccn2)C1 (stereo unspecified),27.7
10,Cc1cccc(CS(=O)(=O)c2nnc([C@@H](N)Cc3ccccc3)o2)c1,23.1
11,CC(C)c1ccc(OCCNC(=O)c2ccoc2)cc1,87.1
12,CO[C@H]1CN(Cc2ccccc2F)[C@@H]2CCCO[C@H]12,68.8
13,CNC(=O)[C@H]1C[C@@H]2CN(C(=O)c3ccsc3)C[C@@H]2N1S(C)(=O)=O,32.2
14,Cc1csc(N2CCN(Cc3cnc(C)s3)CC2C)n1 (stereo unspecified),21.6
15,CCN1CC[C@@]2(C(=O)N3CCCC3)CCN(S(C)(=O)=O)CC[C@@H]12,-45.5
16,Cc1nc(-c2ccccc2)n(CC(=O)NC(C)C)n1,31.2
17,COCCCNC(=O)c1ccccc1S(C)(=O)=O,18.4
18,Cc1cc(C)n2c(CCCNS(=O)(=O)c3ccc(F)cc3)nnc2n1,15.4
19,CS(=O)(=O)N1CCCC1c1cccc(Cc2ccccc2F)n1 (stereo unspecified),-51.4

row,SMILES,INHIBITION [%]
1,Cc1cccc(CN2CCO[C@@H]3CC(COc4ccccn4)C[C@H]32)n1 (stereo partly specified),35.5
2,CC(C)c1ccc(O)c(C(=O)NCc2cc[nH]n2)c1,12.8
3,CCC=C(C)C(=O)N1CSCC1C(=O)N(C)CCc1ccncc1 (stereo unspecified),-16.7
4,COCCN1C[C@@H]2CC[C@H]1CN(C(=O)CCn1cc(Cl)cn1)C2,26.6
5,Cn1ncc2c1C(COCC1CC1)CN(C(=O)c1cscn1)C2 (stereo unspecified),34.6
6,CS(=O)(=O)N1CCC(NC(=O)COc2ccccc2Cl)CC1,-19.9
7,CS(=O)(=O)N1C[C@@H]2COC[C@]2(CN2CCOCC2)C1,65.9
8,Cc1ccsc1C(=O)NCc1ccnc(OCC(F)(F)F)c1,39.5
9,O=C1COc2cc(C(=O)NS(=O)(=O)c3cccc(Cl)c3)ccc2N1,47
10,Cc1cc(CN(C2CC2)C(C)C(C)C)no1 (stereo unspecified),-26.1
11,CC(C)N1CCCC2(CCN(Cc3nncn3C(C)C)C2)C1=O (stereo unspecified),-27.4
12,Cc1ncsc1C(=O)N1CCCC(c2cc(C(F)F)n3ncnc3n2)C1 (stereo unspecified),5.11
13,CN(C)C(=O)c1cccc(CN2CCN(CCO)CC2)c1,-170
14,CCc1nc(CN2CCCN(C(=O)COC)CC2)cs1,-61.4
15,Cc1noc(C)c1CN1Cc2nccn2CC(CN2CCOCC2)C1 (stereo unspecified),18.3
16,CC(C)Cc1cc(C(=O)NCC(O)CN2CCCCCC2)on1 (stereo unspecified),-8.47
17,CCc1ccc(C(=O)O)cc1S(=O)(=O)Nc1ccc2c(c1)OCCO2,28
18,Cc1cc(C[C@@H]2COC[C@H]2NCc2ccc(Cl)c(Cl)c2)on1,50.8
